Measurements from PubChem BioAssay AID743279 (National Center for Advancing Translational Sciences (NCATS), 2014).
Out of some 360,000 compounds screened, about 17,000 (4.7%) were called active. Another 5% or so got no clear call; they are omitted. Cut-off read from the data, not from the text of the source: active = activity change below about -50%; inconclusive = mostly about -30% to -49%; inactive = weaker than that. For the sample, actives were picked, then their nearest neighbours and some compounds at random.

experiment: qHTS for Inhibitors of Inflammasome Signaling: IL-1-beta AlphaLISA Primary Screen; conditions: THP-1 LPS/ATP IL-1B secretion, 16 h; at 57.5 µM, stronger effect = lower value
Summary of the method: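 Secreted IL-1B measured by AlphaLISA bead assay after 16 h compound exposure of THP-1 cells; compounds (final up to 57.5 uM) added 1 h before LPS (250 ng/mL) and ATP (1.25 mM) stimulation; lower signal means less secretion.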
% is set by controls: 0 for no effect and ±100 for the full control effect.

Activity change, active:
O=C(N/N=C/c1cccc(Br)c1)c1ccc(N2CCCC2=O)cc1 -55.3%, S=C(NCCCc1ccccc1)Nc1ccc(Br)cc1 -85.8%, O=C(NC1CCN(Cc2ccccc2)CC1)c1ccc(Oc2cc(Cl)cc(Cl)c2)o1 -70.1%, C#Cc1cc(N2CCN(C(=O)c3ccoc3)CC2)n2nc(-c3cccc(Cl)c3)cc2n1 -109%, CCN1/C(=C/C(=S)Nc2ccccc2)Sc2ccccc21 -101%, Cc1ccc(Nc2nc(-c3ccc(O)cc3O)cs2)nc1 -66.7%, CC1(C)CCSC(/C=C/c2ccccc2)=N1 -102%, COc1ccc2c(c1)c(=Cc1ccc(N(C)C)cc1)c1cc(-c3ccccc3)[n+](C)n12 -118%, O=C(Nc1ccccc1)Nc1ccccc1C(=O)NCc1ccco1 -56.9%, Cn1c(-c2ccco2)nc2cc3ccccc3cc21 -69.2%, O=C1c2ccccc2-c2ncnc3c(N4CCOCC4)cc(N4CCOCC4)c1c23 -66.7%, Cc1ccc(-c2nn(-c3cccc(F)c3)cc2CNCCc2ccncc2)o1 -77.5%, COc1ccc(NC(=O)N2CCC(Cc3ccccc3)CC2)cc1 -50.3%, CC(C)=CCc1c(O)c(CC=C(C)C)c2occ(-c3ccc(O)cc3)c(=O)c2c1O -78.8%, COc1ccc(NC(=O)CSc2ncnc3[nH]ncc23)cc1 -51%, COc1ccc(Cc2nnc(NC(=O)c3ccc(OC)cc3OC)s2)cc1 -81.7%, CCc1ccc(CNC(=O)C2CCN(c3nnc(C)c4c(C)n(-c5ccc(C)cc5)nc34)CC2)cc1 -55%

Activity change, inactive:
CCOC(=O)c1ccc(CS(=O)c2ccc(Cl)cc2)o1 (configuration not stated) -4.53%, CCc1nc2c(OCCOc3ccccc3)cccn2c1N(C=O)Cc1ccc(OC)cc1 29.8%, COc1ccc(C(=O)CCC(=O)Nc2cccnc2)c(OC)c1 -9.85%, NC(=O)C1CCN(C(=O)c2cn(-c3ccccc3)nc2-c2cccnc2)CC1 -2.49%, CCc1nnc(NC(=O)C2CCN(C(=O)c3ccccc3C)CC2)s1 -4.49%, Cn1c(NN)nc2sc3c(c2c1=O)CCC3 26.1%, CN(C)CCOC1c2ccccc2-c2ccccc21 -24.9%, O=C(N/N=C/c1cc([N+](=O)[O-])ccc1O)/C(=C\c1cccs1)NC(=O)c1ccccc1 245%, O=C(Nc1ccc(S(=O)(=O)NCC2CCCO2)cc1)c1ccc(F)cc1 (configuration not stated) 11.6%, CC1(C)CC(CC(=O)O)C(=O)O1 (configuration not stated) -17%, O=C1CCC/C=C/C[C@@H](CC(=O)N(CCO)Cc2ccccc2)C(=O)NC[C@H](c2ccccc2)O1 -15.8%, CCCC(=O)Nc1ncnc2c1ncn2[C@@H]1O[C@@H]2OP(=O)(O)OC[C@H]2[C@H]1OC(=O)CCC 0%, O=C(N=C1SC2CS(=O)(=O)CC2N1Cc1ccccc1)c1ccccc1 (configuration not stated) -24.4%, Nc1nc2c(ncn2[C@@H]2O[C@H](CNCc3ccc(OCCCN4CCOCC4)cc3)[C@@H](O)[C@H]2O)c(=O)[nH]1 16.8%, CC1(C)COC(c2cccn2Cc2ccccc2Cl)=N1 1.85%, COC(C[C@@H]1O[C@@H]1C(=O)[C@H](C)OCc1ccccc1)OC 8.19%, O[C@@H]1C[C@H](c2ccccc2)N(Cc2cccs2)C[C@H]1n1cc(C2CC2)nn1 -20.7%, C=CCc1cc(S(=O)(=O)c2ccc(O)c(CC=C)c2)ccc1O 8.87%, O=C(NCCc1ccc(F)cc1)c1ccc(S(=O)(=O)N2CCCCC2)cc1 7.26%, CN(CC(=O)NCc1ccc2c(c1)OCO2)CC(=O)Nc1ccc(F)c(F)c1F -7.29%, CCOC(=O)C1CCCN(C(=O)c2ccc(N(C)C)cc2)CC1 (configuration not stated) 14.2%, CC(CN1CCCCC1)c1ccccc1 (configuration not stated) 11.2%, CC(=O)Nc1cnc(-c2ccc(O)cc2C)cn1 -15.7%, CC(C)(C)NC(=O)c1cc(NC(=O)c2ccco2)cc(NC(=O)c2ccco2)c1 3.33%, COc1ccc(N=C2C=CC(=O)O2)cc1 4.16%, CCOC(=O)C1=NN(c2ccc(Cl)cc2)/C(=C/C2=NCCc3cc(OC)c(OC)cc32)S1 -28.4%, Cc1ccccc1C(=O)NCC(c1ccco1)N1CCc2ccccc21 (configuration not stated) -20.8%, COc1cccc(CC2(CO)CCCN(Cc3ccc(OC(F)F)cc3)C2)c1 (configuration not stated) -9.05%, Cc1ccn(CC(=O)NC2CCCN(Cc3ccccc3F)C2)n1 (configuration not stated) -22.3%, O=C(NCc1ccccn1)Nc1ccc(Cl)cc1 -6.13%, COc1ccc(Cl)cc1NC(=O)CN(C)C(=O)c1cc2ccccc2cc1OC 5.95%, Cc1c(C(=O)N2CCN(c3ccc(F)cc3)CC2)oc2c1C(=O)CCC2 14.7%, COc1cccc(OC)c1C(=O)Nc1ccc2c(c1)n(C)c(=O)n2C 0%, CC1Sc2ccc(S(=O)(=O)CCC(=O)NCc3ccccc3Cl)cc2NC1=O (configuration not stated) 18.9%, COc1ccc(CCNC(=O)Nc2ccc3c(c2)c(=O)n(C)n3C)cc1OC -16.8%, C/C=C/c1ccc(OCCOc2ccc(C=O)cc2OC)c(OC)c1 3.9%, COc1cc(OC)cc(C(=O)N[C@H](C(=O)OCC(=O)NC(C)c2ccccc2)C(C)C)c1 (some centres not stated) 0%, CCCCCc1ccc(-c2ccc(C(=O)O)cc2)nc1 46.9%, C/C(=C\C(=O)c1cccnc1)Nc1ccc(C)c(C)c1 -17.1%, CC(=O)Nc1ccc(S(=O)(=O)N2CCC(NC(=O)c3ccccc3)CC2)cc1 7.08%, COc1ccc(N(C(=O)c2snc(C(N)=O)c2N)C(C(=O)NC2CCCC2)c2ccco2)cc1OC (configuration not stated) 37%, Cc1cccc(-c2ncc(CN3CCC(CO)(CCCc4ccccc4)CC3)cn2)c1 -19.1%, CN(C)c1ccc(C(CC(=O)O)C(=O)O)cc1 (configuration not stated) 15%, CCN(CC)c1ccc(C(=O)Nn2c(C)nc3ccccc3c2=O)cc1 18.5%, COc1ccc(C(=O)NC2CCN(C(=O)Nc3ccc(F)cc3)CC2)cc1 17.5%, CCOc1cc2ccccc2cc1C(=O)Nc1ccccn1 9.73%, Cc1nn(-c2ccccc2)nc1C(=O)OCC(=O)N1CCCCC1C (configuration not stated) 12%, CCOC(=O)[C@]12CCCC=C1N(CCC1=CCCCC1)C(=O)[C@H](CC(=O)N1CCSCC1)C2 15.1%, Cc1cc(C)c2cc(CN(Cc3nnnn3Cc3ccc(F)cc3)C3CCCC3)c(=O)[nH]c2c1 7.62%, COCCNc1ncnc2c1ncn2[C@H]1CN(CCN2CCOCC2)C[C@@H](CO)O1 1.62%, COc1ccc(C(=O)N(C)Cc2ccc(OC)c(OC)c2OC)cc1S(=O)(=O)N1CCOCC1 -8.15%, O=C(COC(=O)C1CCCO1)Nc1nc(-c2ccc(F)cc2)cs1 (configuration not stated) -13.3%, COc1ccc(C(=O)COC(=O)c2nn(C)c(=O)c3ccccc23)c(OC)c1 -0.449%, NS(=O)(=O)c1ccc(CNC(=O)c2cccc(S(=O)(=O)N3CCc4ccccc43)c2)cc1 -11.1%, Cc1ccc(C(=O)Nc2c(C#N)c(C)c(C)n2Cc2ccccc2)cc1 -11.6%, CCCCn1c(N)c(N(CCOC)C(=O)c2sc3ccccc3c2Cl)c(=O)[nH]c1=O -21.6%, O=C(Nc1cc2c3c(c1)CC(=O)N3CCC2)c1ccccc1F 4.9%, Cc1cccc(CN2CCN(C3CN(Cc4cn(Cc5ccccc5F)nn4)S(=O)(=O)C3)CC2)c1 (configuration not stated) 4.26%, Brc1ccc2nc(-c3ccccc3)c(Cc3ccccc3)n2c1 28.2%, O=C(NCc1cccnc1)C(=O)Nc1nc(-c2ccccc2)cs1 17.3%, COc1ccc(-c2cnc3c(c2)C(=O)N([C@H](C)CO)C[C@@H](C)[C@H](CN(C)Cc2ccccc2)O3)cc1 -26.2%, COCOCCn1cc(CN2CCS(=O)(=O)N(Cc3ccc(-c4cccc(N(C)C)c4)cc3)C(CC(C)C)C2=O)nn1 (configuration not stated) -1.55%, CN(C(=O)CSc1nncc2ccccc12)C1CCCCC1 0%, COc1cc2nnn(-c3ccncc3)c2cc1OC -22.1%, COc1cc(/C=C2/C(=O)NN(c3cccc(Cl)c3)C2=O)cc(Br)c1O -15.3%, O=C(COC(=O)c1cc[n+]([O-])cc1)Nc1ccc(Cl)c(C(F)(F)F)c1 14.3%, CCCCn1nnnc1C1(C)CCC(=O)N1Cc1ccc(OC)c(OC)c1 (configuration not stated) 0%, COc1cccc(/C=C2\C=C(c3ccc(C)cc3)OC2=O)c1OC(C)=O -5.9%, CCN1C(=O)N[C@@H](c2ccccc2)C(C(=O)OC)=C1C 15%, O=C1OC(Cc2ccccc2)C(c2ccccc2)C1=O (configuration not stated) -4.65%, COc1cc(/C=C/C(=O)N2c3ccccc3Sc3ccc(C(F)(F)F)cc32)cc(OC)c1OC -1.9%, CCC(C)N(C(=O)CSc1ncnc2c1cnn2-c1ccccc1)C1CCS(=O)(=O)C1 (configuration not stated) -9.61%, CC(C)(C)NC(=O)Cn1c(SCC(=O)Nc2nccs2)nc2ccccc21 -11.3%, COc1ccc([C@H]2CC(=O)C[C@@H](CCn3cc(CC4CCCC4)nn3)O2)cc1 10.9%, CN(CCc1ccccc1)C(=O)c1cccc(NC(=O)Cc2cccc(NC(=O)C3CCCN(C(=O)C4CCC4)C3)c2)c1 (configuration not stated) -17.1%
